Reference: PubChem BioAssay (EPA / NIEHS)
Records with an inconclusive call do not appear. The source made the active and inactive calls. Rule for the calls: active = hit-call score of the fitted dose curve at least 0.9, where 1 is the maximum; inconclusive = response in the unintended direction; inactive = score below 0.9.

Key:
[1] = target: human Adrenergic, Alpha 2A Receptor (Adra2A), ADRA2A (gene 150) (UniProt P08913); assay: NVS_GPCR_hAdra2A: NovaScreen (NVS) G Protein-Coupled Receptor Assay for human Adrenergic, Alpha 2A Receptor (Adra2A) (AID 2283257)
Chain of human Adrenergic, Alpha 2A Receptor (Adra2A), ADRA2A (gene 150) (P08913 whole entry, looked up): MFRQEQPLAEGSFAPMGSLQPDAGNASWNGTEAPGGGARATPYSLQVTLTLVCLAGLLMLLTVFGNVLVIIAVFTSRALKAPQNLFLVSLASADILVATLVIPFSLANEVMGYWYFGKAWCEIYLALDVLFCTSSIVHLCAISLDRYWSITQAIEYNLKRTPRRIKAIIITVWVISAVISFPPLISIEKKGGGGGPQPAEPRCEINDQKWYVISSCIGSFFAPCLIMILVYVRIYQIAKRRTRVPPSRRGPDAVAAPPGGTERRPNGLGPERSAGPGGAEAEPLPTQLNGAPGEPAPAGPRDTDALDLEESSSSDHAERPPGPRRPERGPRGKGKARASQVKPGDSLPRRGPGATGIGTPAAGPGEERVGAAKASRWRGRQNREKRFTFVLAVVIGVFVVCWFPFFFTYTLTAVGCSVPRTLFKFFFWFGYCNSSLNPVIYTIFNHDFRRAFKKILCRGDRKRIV
Method in brief: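 Radioligand filter-binding was run on HT29-derived membranes, cell-free, read by scintillation counting 1 h after dosing. Primary screening was in duplicate at 25 uM, with concentration series in follow-up. Loss of signal versus DMSO indicates displacement.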

[2] = target: Adenosine receptor A1 (Bos taurus) (UniProt P28190); assay: NVS_GPCR_bAdoR_NonSelective: NovaScreen (NVS) G Protein-Coupled Receptor Assay for bovine Adenosine Receptor (AdoR), Non-selective Binding (AID 2283244)
Chain of Adenosine receptor A1 (Bos taurus) (P28190 whole entry, looked up): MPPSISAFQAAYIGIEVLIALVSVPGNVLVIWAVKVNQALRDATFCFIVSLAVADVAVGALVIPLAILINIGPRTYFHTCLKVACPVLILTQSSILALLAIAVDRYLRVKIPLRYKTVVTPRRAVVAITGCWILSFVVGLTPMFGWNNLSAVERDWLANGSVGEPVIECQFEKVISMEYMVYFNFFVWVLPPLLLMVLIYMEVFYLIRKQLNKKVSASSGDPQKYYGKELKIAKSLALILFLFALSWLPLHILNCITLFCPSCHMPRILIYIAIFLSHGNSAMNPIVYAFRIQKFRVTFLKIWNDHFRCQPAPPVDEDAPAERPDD
Method in brief: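 Bovine striatal membranes, radioligand displacement binding, 1 h after dosing, filter-based scintillation counting. Screened in duplicate at 25 uM, then concentration-response up to 50 uM; loss of specific binding relative to DMSO.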

[3] = target: guinea pig Leukotriene D4 Receptor (LTD4), CYSLTR1 (gene 100135514) (UniProt Q2NNR5); assay: NVS_GPCR_gLTD4: NovaScreen (NVS) G Protein-Coupled Receptor Assay for guinea pig Leukotriene D4 Receptor (LTD4) (AID 2283248)
Chain of guinea pig Leukotriene D4 Receptor (LTD4), CYSLTR1 (gene 100135514) (Q2NNR5 whole entry, looked up): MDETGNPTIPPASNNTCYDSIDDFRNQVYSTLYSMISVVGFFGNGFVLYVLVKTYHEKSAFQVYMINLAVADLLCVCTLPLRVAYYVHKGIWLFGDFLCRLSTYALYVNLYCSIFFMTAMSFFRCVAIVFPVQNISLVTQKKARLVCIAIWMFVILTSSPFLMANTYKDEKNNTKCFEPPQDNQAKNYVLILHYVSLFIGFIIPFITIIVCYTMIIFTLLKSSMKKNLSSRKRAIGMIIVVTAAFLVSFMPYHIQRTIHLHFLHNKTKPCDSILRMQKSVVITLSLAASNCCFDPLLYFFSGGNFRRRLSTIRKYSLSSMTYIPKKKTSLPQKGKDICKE
Method in brief: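 Radioligand displacement on guinea pig lung membranes, 1 h incubation, filtration and scintillation counting; DMSO as negative control. Duplicate 25 uM primary screen, then singleton concentration-response up to 50 uM.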

[4] = target: guinea pig Opioid, Kappa 1 Receptor (OpiateK), OPRK1 (gene 100135587) (UniProt P41144); assay: NVS_GPCR_gOpiateK: NovaScreen (NVS) G Protein-Coupled Receptor Assay for guinea pig Opioid, Kappa 1 Receptor (OpiateK) (AID 2283252);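 note: radioligand displacement from kappa opioid receptor in guinea pig cerebellar membranes; active means reduced radioligand binding relative to DMSO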
Chain of guinea pig Opioid, Kappa 1 Receptor (OpiateK), OPRK1 (gene 100135587) (P41144 whole entry, looked up): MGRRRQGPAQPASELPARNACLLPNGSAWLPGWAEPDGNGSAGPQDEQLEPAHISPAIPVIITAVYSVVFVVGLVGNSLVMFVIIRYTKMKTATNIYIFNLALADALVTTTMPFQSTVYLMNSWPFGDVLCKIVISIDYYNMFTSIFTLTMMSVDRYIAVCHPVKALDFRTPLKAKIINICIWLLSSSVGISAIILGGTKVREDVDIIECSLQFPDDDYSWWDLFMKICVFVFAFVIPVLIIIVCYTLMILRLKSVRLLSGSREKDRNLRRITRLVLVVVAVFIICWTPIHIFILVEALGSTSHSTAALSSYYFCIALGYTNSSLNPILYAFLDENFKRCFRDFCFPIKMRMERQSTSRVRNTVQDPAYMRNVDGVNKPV
Method in brief: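 Guinea pig cerebellar membranes, radioligand displacement with filter-based scintillation counting, 2 h after dosing. Primary screen single concentration 25 uM in duplicate; actives retested in concentration series; loss of binding fitted versus DMSO.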

[5] = target: human Serotonin, 5-Hydroxytryptamine Receptor 6 (5HT6), HTR6 (gene 3362) (UniProt P50406); assay: NVS_GPCR_h5HT6: NovaScreen (NVS) G Protein-Coupled Receptor Assay for human Serotonin, 5-Hydroxytryptamine Receptor 6 (5HT6) (AID 2283253)
Chain of human Serotonin, 5-Hydroxytryptamine Receptor 6 (5HT6), HTR6 (gene 3362) (P50406 whole entry, looked up): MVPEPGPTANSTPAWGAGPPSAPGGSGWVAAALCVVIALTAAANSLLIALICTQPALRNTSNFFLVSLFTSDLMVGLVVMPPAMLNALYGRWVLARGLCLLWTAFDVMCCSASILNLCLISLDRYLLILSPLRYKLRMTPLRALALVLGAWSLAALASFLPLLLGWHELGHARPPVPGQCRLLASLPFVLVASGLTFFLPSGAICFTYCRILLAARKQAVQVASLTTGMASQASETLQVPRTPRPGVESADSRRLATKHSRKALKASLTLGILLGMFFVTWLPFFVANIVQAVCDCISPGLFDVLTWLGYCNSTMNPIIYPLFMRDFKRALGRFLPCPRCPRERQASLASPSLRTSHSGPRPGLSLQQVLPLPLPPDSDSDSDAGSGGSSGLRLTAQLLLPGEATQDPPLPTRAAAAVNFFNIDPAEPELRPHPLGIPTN
Method in brief: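 Radioligand binding to 5HT6 in HEK293-derived membranes, cell-free, 1 h after dosing; bound ligand measured by filter-based scintillation counting. Primary screen in duplicate at 25 uM; actives retested in concentration series.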

[6] = target: human Serotonin, 5-Hydroxytryptamine Receptor 7 (5HT7), HTR7 (gene 3363) (UniProt P34969); assay: NVS_GPCR_h5HT7: NovaScreen (NVS) G Protein-Coupled Receptor Assay for human Serotonin, 5-Hydroxytryptamine Receptor 7 (5HT7) (AID 2283255);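 note: hits reduce specific radioligand binding relative to DMSO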
Chain of human Serotonin, 5-Hydroxytryptamine Receptor 7 (5HT7), HTR7 (gene 3363) (P34969 whole entry, looked up): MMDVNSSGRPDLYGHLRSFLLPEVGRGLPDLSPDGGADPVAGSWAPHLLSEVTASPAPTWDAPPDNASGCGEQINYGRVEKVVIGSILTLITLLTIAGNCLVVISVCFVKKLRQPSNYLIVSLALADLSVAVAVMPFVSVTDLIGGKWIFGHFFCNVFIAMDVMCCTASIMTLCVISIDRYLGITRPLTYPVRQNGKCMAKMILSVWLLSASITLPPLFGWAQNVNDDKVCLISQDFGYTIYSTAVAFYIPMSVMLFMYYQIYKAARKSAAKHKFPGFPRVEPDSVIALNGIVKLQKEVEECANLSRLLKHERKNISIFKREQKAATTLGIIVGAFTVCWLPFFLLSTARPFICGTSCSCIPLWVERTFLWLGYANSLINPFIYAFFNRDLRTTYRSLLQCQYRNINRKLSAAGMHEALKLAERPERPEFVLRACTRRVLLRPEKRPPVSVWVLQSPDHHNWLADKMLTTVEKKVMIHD
Method in brief: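 Radioligand displacement on membranes from CHO cells expressing human 5HT7, 1 h incubation, filter-based scintillation counting. Primary screen used a single 25 uM concentration in duplicate; actives were followed up in concentration series.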

[7] = target: human Adrenergic, Beta 1 Receptor (Adrb1), ADRB1 (gene 153) (UniProt P08588); assay: NVS_GPCR_hAdrb1: NovaScreen (NVS) G Protein-Coupled Receptor Assay for human Adrenergic, Beta 1 Receptor (Adrb1) (AID 2283258)
Chain of human Adrenergic, Beta 1 Receptor (Adrb1), ADRB1 (gene 153) (P08588 whole entry, looked up): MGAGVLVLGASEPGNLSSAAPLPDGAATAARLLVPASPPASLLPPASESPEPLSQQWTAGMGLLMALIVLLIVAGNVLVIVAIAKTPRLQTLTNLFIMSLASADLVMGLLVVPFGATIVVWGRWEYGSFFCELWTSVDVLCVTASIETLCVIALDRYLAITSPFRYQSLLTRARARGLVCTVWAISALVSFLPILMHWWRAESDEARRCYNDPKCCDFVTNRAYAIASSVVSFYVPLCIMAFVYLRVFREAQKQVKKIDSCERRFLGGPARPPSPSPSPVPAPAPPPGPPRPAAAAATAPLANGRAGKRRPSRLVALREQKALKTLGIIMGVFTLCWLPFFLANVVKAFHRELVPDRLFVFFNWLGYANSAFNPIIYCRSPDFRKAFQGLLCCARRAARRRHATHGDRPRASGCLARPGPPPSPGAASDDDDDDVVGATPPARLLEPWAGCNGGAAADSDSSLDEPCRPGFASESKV
Method in brief: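 Cell-free radioligand displacement on receptor from human neuroepithelioma cells; 2 h after dosing, filter-based scintillation counting. Primary screen in duplicate at 25 uM, actives retested in concentration series; loss of signal vs DMSO baseline.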

[8] = target: Type-1 angiotensin II receptor (Homo sapiens) (UniProt P30556); assay: NVS_GPCR_hAT1: NovaScreen (NVS) G Protein-Coupled Receptor Assay for human Angiotensin II receptor type 1 (AT1) (AID 2283263)
Chain of Type-1 angiotensin II receptor (Homo sapiens) (P30556 whole entry, looked up): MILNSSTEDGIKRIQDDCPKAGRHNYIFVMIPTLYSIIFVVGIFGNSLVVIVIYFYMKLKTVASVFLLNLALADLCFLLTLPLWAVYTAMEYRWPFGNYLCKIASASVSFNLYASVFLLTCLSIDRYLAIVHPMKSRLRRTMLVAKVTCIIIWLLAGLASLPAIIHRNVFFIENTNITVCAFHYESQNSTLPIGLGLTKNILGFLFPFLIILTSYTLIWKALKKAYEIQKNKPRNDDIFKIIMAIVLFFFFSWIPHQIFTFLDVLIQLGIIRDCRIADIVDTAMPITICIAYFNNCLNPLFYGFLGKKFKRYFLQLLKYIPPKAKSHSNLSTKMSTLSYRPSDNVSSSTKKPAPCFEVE
Method in brief: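 Membranes from KAN-TS cells; radioligand competitive displacement, 3 h, filtration and scintillation counting. Single-point duplicate screen at 25 uM, then concentration-response up to 50 uM for hits; loss of signal fitted versus DMSO.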

[9] = target: human Adrenergic, Alpha 2c Receptor (Adra2C), ADRA2C (gene 152) (UniProt P18825); assay: NVS_GPCR_hAdra2C: NovaScreen (NVS) G Protein-Coupled Receptor Assay for human Adrenergic, Alpha 2c Receptor (Adra2C) (AID 2283259)
Chain of human Adrenergic, Alpha 2c Receptor (Adra2C), ADRA2C (gene 152) (P18825 whole entry, looked up): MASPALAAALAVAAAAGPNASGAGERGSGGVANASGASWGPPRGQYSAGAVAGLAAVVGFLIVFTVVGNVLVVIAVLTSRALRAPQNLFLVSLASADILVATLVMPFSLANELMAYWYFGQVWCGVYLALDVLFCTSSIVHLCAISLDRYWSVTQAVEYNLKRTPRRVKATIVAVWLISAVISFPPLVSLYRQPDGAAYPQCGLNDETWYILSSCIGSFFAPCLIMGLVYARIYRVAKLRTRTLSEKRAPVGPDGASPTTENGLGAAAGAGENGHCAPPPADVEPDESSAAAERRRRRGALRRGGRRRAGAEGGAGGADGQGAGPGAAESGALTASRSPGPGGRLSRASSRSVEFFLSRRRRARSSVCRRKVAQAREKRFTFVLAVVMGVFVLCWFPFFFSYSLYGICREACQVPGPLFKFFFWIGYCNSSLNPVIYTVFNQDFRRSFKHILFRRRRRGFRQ
Method in brief: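 Radioligand binding on Sf9-expressed receptor membranes, 1 h after chemical dosing, filter-based scintillation read-out. Loss of binding fitted positively versus DMSO; primary duplicate screen at 25 uM, actives retested in concentration series.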

[10] = target: human Adenosine A1 Receptor (AdoRA1), ADORA1 (gene 134) (UniProt P30542); assay: NVS_GPCR_hAdoRA1: NovaScreen (NVS) G Protein-Coupled Receptor Assay for human Adenosine A1 Receptor (AdoRA1) (AID 2283254)
Chain of human Adenosine A1 Receptor (AdoRA1), ADORA1 (gene 134) (P30542 whole entry, looked up): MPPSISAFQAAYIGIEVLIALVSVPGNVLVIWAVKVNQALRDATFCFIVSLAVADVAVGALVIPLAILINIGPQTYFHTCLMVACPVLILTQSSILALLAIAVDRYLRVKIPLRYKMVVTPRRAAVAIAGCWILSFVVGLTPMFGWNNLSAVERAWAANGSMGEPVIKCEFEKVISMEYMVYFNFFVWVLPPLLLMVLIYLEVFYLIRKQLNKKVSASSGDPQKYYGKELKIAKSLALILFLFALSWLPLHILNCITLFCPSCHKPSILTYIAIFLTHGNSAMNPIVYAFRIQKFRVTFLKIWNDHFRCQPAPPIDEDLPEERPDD
Method in brief: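 Each chemical is first tested twice at 25 uM, actives later in dilution series, against a radioligand bound to human cortex membranes; after 1 h, filter-retained counts are compared with DMSO controls, lower signal indicating displacement.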

[11] = tested on: guinea pig Leukotriene B4 Receptor (LTB4), gene 100379538; assay: NVS_GPCR_gLTB4: NovaScreen (NVS) G Protein-Coupled Receptor Assay for guinea pig Leukotriene B4 Receptor (LTB4) (AID 2283247)
Method in brief: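 Radioligand displacement on guinea pig spleen membranes, filter-based scintillation counting 2 h after dosing. Primary duplicate single point at 25 uM; hits over threshold (e.g. 30% inhibition) run in concentration-response up to 50 uM, DMSO baseline.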

[12] = tested on: guinea pig Muscarinic, Peripheral (Mperiperal) Receptor, Non-selective Binding, gene 100379235; assay: NVS_GPCR_gMPeripheral_NonSelective: NovaScreen (NVS) G Protein-Coupled Receptor Assay for guinea pig Muscarinic, Peripheral (Mperiperal) Receptor, Non-selective Binding (AID 2283250)
Method in brief: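 Guinea pig bladder membranes, radioligand binding read 1 h after dosing by filter scintillation counting; loss of signal vs DMSO. Primary duplicate screen at 25 uM, then concentration-response up to 50 uM.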

[13] = target: human Adenosine A2a Receptor (AdoRA2a), ADORA2A (gene 135) (UniProt P29274); assay: NVS_GPCR_hAdoRA2a: NovaScreen (NVS) G Protein-Coupled Receptor Assay for human Adenosine A2a Receptor (AdoRA2a) (AID 2283256)
Chain of human Adenosine A2a Receptor (AdoRA2a), ADORA2A (gene 135) (P29274 whole entry, looked up): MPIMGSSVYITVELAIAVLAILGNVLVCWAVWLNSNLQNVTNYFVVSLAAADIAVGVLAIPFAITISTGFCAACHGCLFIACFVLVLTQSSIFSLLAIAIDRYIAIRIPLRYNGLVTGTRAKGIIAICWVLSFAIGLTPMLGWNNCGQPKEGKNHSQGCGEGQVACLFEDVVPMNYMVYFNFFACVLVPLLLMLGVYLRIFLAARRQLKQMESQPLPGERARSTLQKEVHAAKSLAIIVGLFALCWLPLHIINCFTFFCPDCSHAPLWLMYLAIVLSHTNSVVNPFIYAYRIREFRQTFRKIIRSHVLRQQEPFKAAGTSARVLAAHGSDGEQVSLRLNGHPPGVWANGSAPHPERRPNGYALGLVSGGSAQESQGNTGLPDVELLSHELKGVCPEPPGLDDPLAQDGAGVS
Method in brief: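 Cell-free radioligand binding on membranes from HEK293 expressing the receptor; competitive displacement read 1.5 h after dosing by filter-based scintillation counting. Primary screen in duplicate at 25 uM; actives followed in concentration series, with DMSO as baseline.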

`NNC(=O)c1ccncc1` was tested, and the outcome [1] was “inactive”.
For `CCN(CC)C(=S)SSC(=S)N(CC)CC`, the outcome [2] was “inactive”, the AC50 [3] was 1.24 µM (active) and the outcome [4] was “inactive”. The AC50 [5] was 8.33 µM (active), the AC50 [6] was 13.5 µM (active) and the AC50 [7] was 2.55 µM (active). The outcome [8] was “inactive”.
With `c1ccc2cc3ccccc3cc2c1` the outcome [5] was “inactive”.
In the case of `Cc1ncc([C@@H](CCCCCCc2ccc3c(n2)NCCC3)CC(=O)O)cn1`, the AC50 [1] is reported as 13.7 µM (active) and the AC50 [9] is reported as 16.2 µM (active).
With `CCCOc1ccc(S(=O)(=O)N2CCN(CC)CC2)cc1-c1nc2c(CC)n(Cc3ccccn3)nc2c(=O)[nH]1` the outcome [2] was “inactive”, the outcome [4] was “inactive” and the AC50 [10] was 6.54 µM (active).
In the case of `Cc1nccn1-c1ccc(Sc2cccc(C3(C(N)=O)CCOCC3)c2)cc1`, the AC50 [11] is reported as 8.42 µM (active), the AC50 [12] is reported as 25 µM (active) and the AC50 [4] is reported as 2.06 µM (active). For the same compound, the outcome [10] was “inactive”, the AC50 [13] was 4.51 µM (active) and the outcome [8] was “inactive”.
In the case of `O=C(O)c1ccc2c(c1)nc(C(=O)NC1CCN(C3CC3)CC1)n2Cc1cc(-c2ccc(Cl)s2)on1`, the AC50 [1] is reported as 0.308 µM (active) and the outcome [9] is reported as “inactive”.
With `COCc1nnc(-c2ccc[n+]([O-])c2)n1-c1c(Cl)c(Cl)cc2[nH]c(=O)c(=O)[nH]c12` the outcome [11] was “inactive”, the outcome [3] was “inactive” and the outcome [5] was “inactive”. The AC50 [10] was 32.2 µM (active) and the outcome [13] was “inactive”.
